Assay outcomes: PubChem BioAssay, National Center for Advancing Translational Sciences (NCATS)
PI4K2A block – PI4K2A (human) kinase inhibition; Q9BTU6; purified PI4K2A, ADP-Glo luminescence, 1 h; hits give low values; activity change, negative = inhibition, % at 76.9 µM; 420,000 tested, 0.13% active; AID 1346378; in the data active = activity change below about -50%; inconclusive = mostly about -30% to -49%;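 note: -100% = wells without enzyme as full effect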
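In this quantitative HTS, ADP production by PI4K2A was quantified luminescently after 1 h at ambient temperature; 100 microM adenosine served as plate-quality control.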
Pol kappa inh – blocks human DNA polymerase kappa activity; Potency, µM (doses to about 107 µM), for inactives: top-dose activity, negative = inhibition, hits mostly inhibitors; 400,000 tested, 0.53% active; Q9UBT6; purified Pol kappa, fluorescent DNA synthesis assay, 10 min; AID 588579; note: potency is the fitted concentration of half-maximal effect; % is set by controls: 0 for no effect and ±100 for the full control effect
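Here, compound and 10 nM enzyme are combined for 15 min at room temperature; adding 50 nM substrate (final) starts DNA synthesis, tracked by fluorescence at 0 and 10 min against buffer-only wells.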
Pol beta inh – inhibitors of human DNA polymerase beta | P06746 | Pol beta primer extension/strand displacement, fluorescence kinetic | Potency, µM (series often up to 114 µM), without a hit: at the top dose activity change, negative = inhibition, hits mostly inhibitors | 340,000 tested, 1.3% active; note: potency is the fitted concentration of half-maximal effect; % is set by controls: 0 for no effect and ±100 for the full control effect
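Enzyme-only controls used 10 nM Pol beta; buffer lacking enzyme served as negative control. Compound preincubated 15 min, then 50 nM substrate added; 0 and 10 min reads at room temperature.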
POLI inh – DNA polymerase iota (human) inhibition; 390,000 tested, 1% active; Potency, µM (doses to about 115 µM), inactives show at the top dose activity, negative = inhibition, actives largely listed as inhibitors; Pol iota fluorescent replication assay, 10 min; Q9UNA4; AID 588590; note: potency is the fitted concentration of half-maximal effect
Target sequence (Q9UNA4 whole entry, looked up): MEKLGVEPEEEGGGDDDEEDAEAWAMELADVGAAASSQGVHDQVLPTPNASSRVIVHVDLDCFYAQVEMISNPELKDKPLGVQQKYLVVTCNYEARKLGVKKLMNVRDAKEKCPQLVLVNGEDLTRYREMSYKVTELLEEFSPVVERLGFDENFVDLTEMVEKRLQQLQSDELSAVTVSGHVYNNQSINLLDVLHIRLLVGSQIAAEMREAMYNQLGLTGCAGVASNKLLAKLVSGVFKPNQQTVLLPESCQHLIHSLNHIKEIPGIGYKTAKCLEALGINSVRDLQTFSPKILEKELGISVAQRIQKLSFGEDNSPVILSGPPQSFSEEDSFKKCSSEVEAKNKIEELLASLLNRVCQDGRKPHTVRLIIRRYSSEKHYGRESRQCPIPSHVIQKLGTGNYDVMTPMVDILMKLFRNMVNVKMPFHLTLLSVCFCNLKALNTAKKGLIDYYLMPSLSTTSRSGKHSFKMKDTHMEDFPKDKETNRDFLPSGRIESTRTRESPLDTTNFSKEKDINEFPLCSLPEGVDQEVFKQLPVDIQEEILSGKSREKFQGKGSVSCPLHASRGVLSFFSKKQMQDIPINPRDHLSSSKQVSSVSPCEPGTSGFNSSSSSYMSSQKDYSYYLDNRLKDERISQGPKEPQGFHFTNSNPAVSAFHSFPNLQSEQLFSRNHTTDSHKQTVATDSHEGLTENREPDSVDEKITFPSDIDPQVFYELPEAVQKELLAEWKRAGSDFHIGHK
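Fluorescent replication assay read twice, at 0 min and 10 min after adding 50 nM (final) substrate. Enzyme (10 nM) and compounds were first incubated 15 min at room temperature; enzyme-free buffer wells were negative controls.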
PI5P4K alpha inh – PI5P4K alpha (human) kinase inhibition; P48426; PI5P4Kalpha enzyme, ADP-Glo luminescence, 60 min; hits give low values; max response, %; 330,000 tested, 1.2% active; AID 652105; active = max response of -50% or lower; inconclusive = between -30% and -50%; inactive = -30% or higher; note: value at the top dose of about 77 µM; % is set by controls: 0 for no effect and ±100 for the full control effect
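Quantitative HTS of the MLSMR library against PI5P4Kalpha with substrate. ATP added last at 5 microM final; room temperature, 60 minutes. Remaining ATP depleted, ADP converted and read as luminescence.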
Pol eta inh – inhibitors of human DNA polymerase eta | 390,000 tested, 1.2% active | recombinant Pol eta, fluorescent DNA replication assay | Q9Y253 | Potency, µM (highest dose often 114 µM), for the others: at the highest dose activity change, negative = inhibition, actives largely listed as inhibitors; note: potency is the fitted concentration of half-maximal effect; % is set by controls: 0 for no effect and ±100 for the full control effect
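Pol eta (10 nM) was preincubated with compounds for 15 min at room temperature, after which fluorescent replication substrate (50 nM final) was added to start the reaction. Fluorescence was read kinetically at 0 and 10 min.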
ADP-Glo interf – ADP-Glo luciferase interference, PI5P4K counter-screen; 1,100 tested, under 10 active; AID 743285; Potency, µM (titrated, usually from 76.9 µM), for the others: at the highest dose activity change, negative = inhibition, hits mostly inhibitors; shares compounds with PI5P4K alpha inh; ADP-Glo detection counter-screen, luciferase luminescence, no enzyme
* marks the source's active call; other numbers are inactive results; [ ] = dose if it differs, or a comment. Most compounds without a hit are left out; they make up all but 2.8% or so of the library. Unless noted, calls come from the whole dose curve; as a rule, active = well fitted curve in the direction sought with a large enough effect; inconclusive = small, poorly fitted or top-dose-only effect, or another doubt; inactive = no such curve, though single readings can be large; an effect the other way counts as inactive or inconclusive.

What do the screens show for `COc1cc(/C=C2\SC(=Nc3ccc(O)cc3)NC2=O)cc(OC)c1OC`?
PI4K2A block: -2; Pol kappa inh: -6%; Pol beta inh: 12%; POLI inh: 3%; PI5P4K alpha inh: -3; Pol eta inh: 8%

What do the screens show for `CCCc1cc2c(cc1N(C)S(=O)(=O)c1ccccc1)OCO2`?
PI4K2A block: 3; Pol kappa inh: -21%; POLI inh: 4%; PI5P4K alpha inh: 3; Pol eta inh: -7%

Results for Cc1cc(-c2csc(NC(=O)C3=COCCO3)n2)c(C)n1C ?
PI4K2A block: inconclusive; Pol kappa inh: inconclusive; POLI inh: inconclusive; PI5P4K alpha inh: -4; Pol eta inh: 1%

What do the screens show for `Cc1ccc(-c2nc3cccc(C)n3c2Nc2ccc(F)cc2)o1`?
Pol kappa inh: 2%; POLI inh: 58%

How did Cc1ccc([N+](=O)[O-])cc1Nc1nc(N2CCOCC2)nc(N2CCOCC2)n1 do in these assays?
PI4K2A block: 3; Pol kappa inh: inconclusive; Pol beta inh: 0%; POLI inh: inconclusive; PI5P4K alpha inh: -74*; Pol eta inh: -98%; ADP-Glo interf: -3%

What do the screens show for `CCOc1ccccc1C1CC(=O)NC(C)=C1C(=O)OC1CCCCCC1` (stereo not drawn)?
PI4K2A block: 2; Pol kappa inh: -8%; Pol beta inh: 0%; POLI inh: 6%; Pol eta inh: -18%

How did CCCn1c(N)c(N(CCOC)C(=O)c2cc(-c3ccco3)nc3ccccc23)c(=O)[nH]c1=O do in these assays?
PI4K2A block: -12; Pol kappa inh: -38%; Pol beta inh: 45µM*; POLI inh: 56µM*; PI5P4K alpha inh: -52*; Pol eta inh: inconclusive; ADP-Glo interf: -6%

How did CN(C)C=Nc1nonc1-c1ccccc1 do in these assays?
PI4K2A block: 3; Pol kappa inh: -6%; Pol beta inh: 34%; POLI inh: 6%; PI5P4K alpha inh: 2; Pol eta inh: -2%

What do the screens show for `COC(=O)[C@]12C[C@H](CC(=O)NCc3ccc(C)o3)C(=O)N(CCc3ccc(OC)c(OC)c3)C1=C[C@H](C(C)(C)C)O[C@@H]2C`?
PI4K2A block: -8

What do the screens show for `COc1ccccc1C(=O)Nc1ccc(C(=O)Nc2ccccc2C(=O)O)cc1`?
PI4K2A block: 4; Pol kappa inh: -19%; Pol beta inh: 0%; POLI inh: -12%; PI5P4K alpha inh: -80*; Pol eta inh: -18%; ADP-Glo interf: 1%

Results for O=C(c1ccc(Br)cc1)c1cc2ccc(O)cc2oc1=O ?
PI4K2A block: 0; Pol kappa inh: -6%; Pol beta inh: -2%; POLI inh: 10%; PI5P4K alpha inh: -63*; Pol eta inh: 4%; ADP-Glo interf: -5%

How did COCCNC(=O)c1cc(-c2ccccc2)sc1N do in these assays?
PI4K2A block: -3; PI5P4K alpha inh: -63*; ADP-Glo interf: -5%

What do the screens show for `COc1ccccc1CCNC(=O)c1cc(-c2ccccn2)nc2ccc(Br)cc12`?
Pol beta inh: 1%

Results for O=C(CCCN1C(=O)/C(=C\c2cccs2)SC1=S)Nc1ccccc1O ?
PI4K2A block: -1; PI5P4K alpha inh: -1; Pol eta inh: -2%

What do the screens show for `OC1(Cc2ccccc2)CCN(c2ncnc3sccc23)CC1`?
PI4K2A block: 1

How did Cc1noc(C)c1C(=O)Nc1ccc(-n2ccc(C(F)(F)F)n2)cc1 do in these assays?
PI4K2A block: -3; Pol kappa inh: inconclusive; Pol beta inh: 1%; POLI inh: -95%; PI5P4K alpha inh: inconclusive; Pol eta inh: -99%; ADP-Glo interf: 4%

What do the screens show for `Cc1nc(N2CCC(C)CC2)c2c(C)c(C(=O)O)sc2n1`?
PI4K2A block: 6; Pol kappa inh: -20%; Pol beta inh: -22%; POLI inh: inconclusive; Pol eta inh: 6%; ADP-Glo interf: -3%

How did O=C(OCc1nnc(-c2ccccc2)o1)c1ccc2ccccc2n1 do in these assays?
PI4K2A block: 2; Pol kappa inh: 9%; Pol beta inh: 1%; POLI inh: -12%; PI5P4K alpha inh: -66*; Pol eta inh: -12%; ADP-Glo interf: -6%

What do the screens show for `CN1CCN(CC(=O)Nc2sc3c(c2C(=O)Nc2ccccc2)CCCC3)CC1`?
PI4K2A block: -3; Pol kappa inh: 7%; Pol beta inh: 2%; POLI inh: 13%; PI5P4K alpha inh: -1; Pol eta inh: 0%

What do the screens show for `Cc1cccc(C)c1NC(=O)CSCC(=O)O`?
PI4K2A block: 0; Pol kappa inh: -3%; Pol beta inh: 1%; POLI inh: 8%; PI5P4K alpha inh: -5; Pol eta inh: 5%

How did CCCCNC(=O)Cn1c(SCc2cccc(C)c2)nc2ccncc21 do in these assays?
Pol kappa inh: -5%; POLI inh: 20%

How did CC1(C(=O)NS(=O)(=O)C2CC2)CCN(C(=O)c2ccccc2F)C1 (stereo not drawn) do in these assays?
PI4K2A block: 5; PI5P4K alpha inh: -78*; ADP-Glo interf: 0%

How did O=c1[nH]c2cnccc2n1-c1ccccc1 do in these assays?
PI4K2A block: 1; Pol kappa inh: -17%; Pol beta inh: 29%; POLI inh: 13%; PI5P4K alpha inh: 2; Pol eta inh: -13%

What do the screens show for `COc1ccc(OC)c(NC(=O)CSc2ccc(-c3ccco3)nn2)c1`?
PI4K2A block: -19; Pol kappa inh: inconclusive; Pol beta inh: 25µM*; POLI inh: 25µM*; PI5P4K alpha inh: -51*; Pol eta inh: inconclusive; ADP-Glo interf: -10%

How did Cc1ccnc2nc(C(=O)OCC(=O)NC3CCCC(C)C3C)nn12 (stereo not drawn) do in these assays?
PI4K2A block: -14; Pol kappa inh: -12%; POLI inh: 1%; PI5P4K alpha inh: -11; Pol eta inh: inconclusive; ADP-Glo interf: -9%

Results for CN(C)/C=C1/C(=O)N(c2ccc([N+](=O)[O-])cc2)N=C1c1ccccc1 ?
Pol beta inh: 23%

What do the screens show for `CCC(=O)Oc1ccc(C(=O)Nc2cccc(C(=O)c3ccccc3)c2)cc1`?
PI4K2A block: 19; Pol kappa inh: -8%; Pol beta inh: 0%; POLI inh: 1%; PI5P4K alpha inh: -67*; Pol eta inh: -16%; ADP-Glo interf: 3%
